Assay results published in the supplement of paper PMC11417369.
In all, about 25,000 sequences were measured (“ln(normalized median fluorescence intensity)”: median about 9.7, highest 2% from about 11 on). Many of the other results were omitted from the sample, so the highest values are more common in it than they were.

What follows are sequences tested on PfAP2-HC AP2 domain (GST-tagged) (assay: gcPBM binding intensity (ln(normalized median fluorescence intensity)); higher = stronger DNA binding).
Procedure, shortened: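 Binding intensity is defined as the maximum Masliner-normalised natural-log median intensity across replicate spots for either probe orientation. It was measured on an Agilent 4 × 180k array of primer-extended double-stranded 36-bp intergenic genomic probes and negative controls, to which GST-tagged P. falciparum DNA-binding domains made in E. coli were applied for 1 h in 1× PBS with 1% milk, 0.2 mg/ml BSA, 0.5% salmon testes DNA and 0.03% Triton X-100. Detection was by Alexa488 anti-GST antibody and scanning at 488 nm.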

Sequence	gcPBM binding intensity (ln)
TTTTAAATTTAATTTACACACTTTTCATAGCATTGA [CACACA_site3794]	9.61
TATATTTGTACATGATATTTTTTTTTTCTTTTAAAA [CACACA_negctrl_site754]	9.43
ATATTATATATATACACACACACATGCATGCACATA [CACACA_site7917]	10.3
TATAAACACCCATATAAACACACATATAAACCAACA [CACACA_site8790]	10
ATAAATATGGAGCACACACACATAAACATACCTATA [CACACA_site6336]	10.8
AAAAAAAAAAAAAATACACACACACCGATATATATA [CACACA_site8142]	10.6
TTATTGTAAATATATGCATGTGCAAAATGAAAAAAA [TGCATGCA_site399]	9.69
AAAGGTAAATGTAAATAAATAAATAATAAATATATA [GTGCAC_negctrl_site681]	9.77
CTAAAATACGGACACACACACACATATATATATATA [CACACA_site6138]	11.4
TATATATATAAAAAAAGTACGTATTTAATAAAAATA [XGTACX_site4992]	9.88
AACAAAAATGAAAAAACACACATAACATATATAAAT [CACACA_site740]	10.1
ATTTGAAATGCATGAACACACACAGCTATAAATGCA [CACACA_site8229]	9.82
CATATACGCAAACACACACACATATATATATATATA [CACACA_site501]	11.6
TTTTTTTTAATTGTGATACGTATATTATTTAATGAT [CACACA_negctrl_site38]	9.59
ATTTGGCATAAACACACACACACACCCACCCACATA [CACACA_site8096]	10.9
TAATAAATAAATGACACACACACACGCAAAAAAAAA [CACACA_site7275]	10.6
CACACCCACCAACACACACACACACCCACCCATATA [CACACA_site366]	11
AAAAAAAAAAAAAAAACACACACATATATATATATA [CACACA_site8571]	9.9
ACATAATTAACAAATACACACACACCCACCCACAAA [CACACA_site8069]	10.7
CGTAGCCACACTAACACACACAAATATACACAATCA [CACACA_site7379]	10.7
TATATATATGGACACACACACATATAAATAAATAAA [CACACA_site4406]	10.7
TATAATAAATCAAATGCACACACACTAATAAAAAAA [CACACA_site7937]	11.3
ATAAGAAAAGGACACACACACAAAAAAAAAAAAAAA [CACACA_site7351]	11.1
TCAATAAAAAAAAACGCACACACAAATATATTCCAT [CACACA_site1223]	11

Sequence	gcPBM binding intensity (ln)
TTAGGACAAAAAAAAATAAAAATAAAATAAAATAAT [CACACA_negctrl_site1613]	9.61
ATAATCCTGAAACACACACACACACCCATAAATAAA [CACACA_site481]	11.1
TATTTTTATTTTCCTTCACACATTTTTTATATTTTT [CACACA_site5830]	9.83
TATACATATATATACACACACACATATATATATATA [CACACA_site1299]	10.1
AACATACATAAACACACACACACACCCACACCCACA [CACACA_site8058]	10.8
TATATATGTATCAAGTGTACAGTTTTAAAAAAAAAA [XGTACX_site6011]	9.67
ATAATTCATGTTTAGTGTACAAAAAATTAAAGCAAC [XGTACX_site8891]	9.87
AACACATACAAACACACACACAAAAAAAAAAAAAAA [CACACA_site393]	10.4
TCTCATAGTAGACACACACACACACGCACATATATA [CACACA_site6916]	11.3
TATATAATTATAAGAACACACATATATATATATATA [CACACA_site2472]	9.49
AAAAGAGAAATGGGCACACACACACCGATTATATAT [CACACA_site4942]	11
AGCACGCACAGACACACACACATATTTATATTTATA [CACACA_site6291]	10.3
ATAATTAACAAATACACACACACACCCCCACAAAAA [CACACA_site518]	10.9
ATTCATATGAAACACACACACACACCCATAAAAAAA [CACACA_site3246]	10.5
ATTTGGCATGGACACACACACACACCGACAGACATA [CACACA_site4491]	11.4
TCTTTATTATTCGCCACACACATATATATATATATA [CACACA_site3077]	10.1
ATAGTAAACGAAATAAAAAGATTAGCATAATATCCT [CACACA_negctrl_site1730]	9.79
TAAATATATATATGGTGTACCATTTTGGGTTAATAT [XGTACX_site2706]	9.54
AAAAAAAAAAAAAACACACACACATAGACCTCCAAT [CACACA_site3563]	11.3
AAAAGGAAAAATATCACACATATATATATATATATA [CACACA_site5586]	9.69
TACATGTATAAATAAGCACACATGTGGATATGTACA [CACACA_site93]	10
AAAAATAAATAAGACACACACAAAAAAAAAAAAAAA [CACACA_site1432]	9.87
ATAAATAAAAACACAAAACAAAACAAAACAAAACAA [CACACA_negctrl_site1257]	9.61
TCATATATTCAAAAATTTAAAGTTAATAAAACTTGA [CACACA_negctrl_site1546]	9.06

Sequence	gcPBM binding intensity (ln)
TATATAGCTAAAAACACACAAATATGTACACATAAA [CACACA_site7665]	9.88
TACAATCTAAAATACACACACACAAACATATATTTA [CACACA_site3702]	10.7
TAAATACAGAAACACACACACAAATATATACATACA [CACACA_site2880]	10.5
TATATATAAATAAACACACACAAATATAATAAAAAA [CACACA_site3526]	10.9
TATACATACACATACACACATACACCCATACACATA [CACACA_site1746]	10.6
AAAATATATTAAGGCACACACATACATATTTATATA [CACACA_site7707]	10.2
CATACACCCATACATACACACATACATATATATATA [CACACA_site8591]	9.98
AATTAAATTACTTATACACACATAAAATGCCTGTAT [CACACA_site6597]	9.84
TTTCATTTTTTTACATGTACGCAAAAGTGTGTAGTT [XGTACX_site6582]	9.78
AAGTATTATATATTTTGTACATATATAAAACCACAA [XGTACX_site5508]	9.61
ATCAAATAATAGCAAACACACAAAAAATAAAAAAAA [CACACA_site4146]	9.93
TACCAAAAGAAACACACACACAAAATATATAAATAT [CACACA_site1869]	10.6
AATTTTTTATTAAACACACAAACATATATATATATA [CACACA_site1937]	9.66
GAAAAGTATAAAAAACGTACAAGTTTTATTTTCACA [XGTACX_site4604]	9.58
TTTCATTTCACAGACACACACACACCCTATATTTCC [CACACA_site3906]	11.2
AAAAAGAAAATATATACACACCAAAAAAAAAAAAAA [CACACA_site5698]	9.75
CACACCCACCAACACACACACAAAAAAAAAAAGAAA [CACACA_site500]	10.4
GTTTGATTAAACTTGACACACATATATATAAATATA [CACACA_site1784]	9.65
AAAAATATAAACTGCACACACAAAAAAAAAAGAGAA [CACACA_site1367]	10.3
AAGAAATATTTATACACACACACAAACATATAAATA [CACACA_site6981]	11.1
TGATAAATATGGAGCACACACACATAAACATACATA [CACACA_site420]	10.4
TATAAAACAAATATATGTACATATCATAGTATAATA [XGTACX_site2965]	9.75
AAAACACCCAAACACACACACACATATATATATATA [CACACA_site9119]	10.8
GGAATAACCAGACACACACACACATATATATATATA [CACACA_site3541]	10.9

Sequence	gcPBM binding intensity (ln)
CAAACACCCAAACACACACACACATACATACATACA [CACACA_site8044]	10.7
AAAAAAAAAAAAAAAACACACATATCTGTATTTATA [CACACA_site5760]	9.75
ATCCATTATTTTTGTTGTACGGGTAACTTTAAAAAG [XGTACX_site2226]	9.5
TTAAAATTTTTCAAAAGTACATAAATAATATATATT [XGTACX_site4694]	9.32
TAAATCCGCAGGCACACACACATATTAATAAAAAAA [CACACA_site3991]	10.8
TTAAAAATAAAAAATACACACTCTAGTCCATGTAAC [CACACA_site3640]	10.1
AATATAATGCAATATACACACATATATTTCTCTTTT [CACACA_site7276]	9.94
ATAAAAATTGATTATACACACGCGCACCCACAACAA [CACACA_site3536]	10.3
TTATACACAAAAAAAAAAATATATATATATATATAT [XGTACX_negctrl_site5]	9.49
CAGAAATAGAGATACACACACACATATATTTATGTA [CACACA_site3968]	11.3
ATTATTTAAATTTAACGTACGGAATAAGACATAGAT [XGTACX_site8622]	9.79
ATATAAAAAAATAATAAATAAATAAAAAGATTTCTT [XGTACX_negctrl_site110]	9.65
AAAAAAGGAAAAGATACACACCGTAAATTAAAATTT [CACACA_site5908]	10.2
AAAAAAAAAAAAAAAACACACATATAGATTTATATA [CACACA_site7196]	9.88
AAAATCACAAAACACACACACACAAAAAAAAAAAAA [CACACA_site1443]	10.5
GGCAACATTTGAAACACACACACATACAAACAAACA [CACACA_site3307]	10.3
TTTTTGTAATGACACACACACAAACAGAAAAAATAA [CACACA_site7062]	10.2
AATTGTAAATTGGGCACTTATAAAAATGAACAAATA [CACACA_negctrl_site1583]	9.71
CAAAAGGATAGGCACACACACACACCCATATATATA [CACACA_site2199]	11.1
AAGAAAAACTTTACGTGTACCAAACATCCTGCCAAC [XGTACX_site598]	9.91
AAAAAAAATAGACACACACACATACACATAAATATA [CACACA_site7742]	10.5
CACGCACGCAGACACACACACACACGCACATATATA [CACACA_site6303]	10.6
